“And” between values parts separate entries of the source, which are not always exact repeats. Equal entries are not always repeated. Compounds without any hit were thinned out: in the full panel of roughly 83,000, 20% have a hit.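 Assay: single dose, 48 h. Readout: percent growth (0 = no net growth; negative = cell death). Active: <10.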 A number with no mark means an inactive call. The source made the active and inactive calls.

For the first assay, the system named is HCC-2998 colon. As to the kind of experiment: NCI-60 one-dose screen, 48 h (100 = growth as untreated, 0 = no growth, -100 = all killed). As to conditions: 10 µM unless noted.
Consider `O=C(COc1ccc(/C=C2/C(=O)Nc3ccc(Cl)cc32)cc1)Nc1ccc(Br)cc1`, for which the growth was 41.6%.

As to `CCCCNc1ccc2c3c(cccc13)C(=O)N(NCC(O)COc1ccc3c(C)cc(=O)oc3c1)C2=O` (centres undefined), the growth was 104%.

In the case of `COc1ccc(C(=O)c2c(N)c(C#N)cn2-c2ccc([N+](=O)[O-])cc2)cc1`, the growth is 101%.

Take `C=CC(=O)N1CCN(c2ccc3nc4c(nc3c2C(F)(F)F)C(=O)c2ncccc2C4=O)CC1`: the growth was 5.17% (active).

Consider `NC(=O)c1ccc(-c2ccc3ncnc(N4CCc5cc(F)c(Cl)cc54)c3c2)cn1`, for which the growth is 89.7%.

Turning to `Cc1ccc2nc(NC(=O)Nc3cccc(Cl)c3)sc2c1`, the growth was 122%.

With `O=C(c1ccc(Cl)cc1)C1[C@H](c2ccccc2Cl)[C@@H](c2ccccc2)NC12C(=O)Nc1ccccc12` (some centres undefined), the growth is -46.2% (active).

Consider `CCCn1c(NC(=O)c2cccc(C(N)=O)c2)nc2ccc(CN3CCCCC3)cc21`, for which the growth is 107%.

On to `S=C(NCCc1ccccc1)Nc1ccc(OCc2nc3ccc(Cl)cc3[nH]2)cc1`, for which the growth is 3.57% (active).

As for `Cc1ccc(Cl)cc1NC(=O)Nc1nc2ccc([N+](=O)[O-])cc2s1`, the growth is -10.1% (active).

Take `C[C@@H]1CN(c2ccc3ncc(C#Cc4cncc(C(=O)Nc5ccc(CN6CCN(C)CC6)c(C(F)(F)F)c5)c4)n3n2)C[C@@H](C)O1`: the growth was -97% (active).

For `O=C1C=CC(=CC=C2N(Cc3ccc4ccccc4c3)c3ccccc3N2Cc2ccc3ccccc3c2)C=C1`, the growth was 21.1% and 33.1%.

In the case of `CNS(=O)(=O)N1CCc2c(Br)c3c(c(OC)c2C1CCc1ccccc1)OCO3` (centres undefined), the growth is -12.7% (active).

Turning to `Cc1ccc(Cl)cc1NC(=O)N/C(N)=N/c1nc2ccccc2s1`, the growth is -14.8% (active).

On to `COc1ccc(N=Nc2c(N)nn3c(N)c(C#N)c(-c4ccccc4)nc23)cc1`, for which the growth is 65.2%.

As for `Cc1cccc(/C=C/c2ccc(NC(=S)NCCCCN(C)C)cc2)c1`, the growth was -92.7% (active).

On to `COc1ccc(-c2cc(-c3ccccc3)c(C#N)c(=O)[nH]2)cc1S(N)(=O)=O`, for which the growth was 122%.

In the case of `CC(C)(C)OC(=O)N1C/C(=C\c2ccc(F)cc2)C(=O)/C(=C/c2ccc(F)cc2)C1`, the growth is -98% (active).

As for `COc1cc(C=O)ccc1Oc1nc(Nc2ccc(F)cc2)nc(N(C)C)n1`, the growth is 108% and 75.6%.

`N#Cc1c(-c2ccc(F)cc2)nc(SCc2ccc(F)cc2)nc1N1CCNCC1`: the growth was -91% (active).

As for `COc1ccc(-c2nc3ccc(-c4nnc(SCc5ccccc5)o4)cc3[nH]2)cc1OC`, the growth was 63.2%.

Regarding `COc1cccc(NC(=O)c2ccc(NC(=O)CCl)s2)c1`, the growth is 80.6%.

As for `COc1ccc(/C=C/C(=O)c2ccc(S(=O)(=O)NCCNc3nc(N(C)C)nc(N4CCOCC4)n3)cc2)cc1`, the growth was 116%.

For `COc1ccc(S(=O)(=O)Nc2ccc(-c3ccc4c(c3)NC(=O)/C4=C\c3ccc[nH]3)cc2)cc1OC`, the growth is 24.2%.

Turning to `C=CCSc1nnc(-c2ccc(-c3nc4ccc(Cl)cc4[nH]3)cc2)o1`, the growth was 83.4%.

As for `COc1cccc(-c2ccc(/C=N/NC(=O)c3[nH]c4ccc(Br)cc4c3-c3ccccc3)s2)c1`, the growth was 5.11% (active).

For `Nc1nn2c(-c3cc4cc(Br)ccc4oc3=O)ccnc2c1N=Nc1ccc(Br)cc1`, the growth is 39.2%.

`COc1cc(/C=C/C(=O)c2cnn(-c3cc(=O)[nH]c4ccccc34)c2C)cc(OC)c1OC`: the growth is -1.51% (active).

`COc1ccc(-c2nc3ccc(-c4nnc(SCC(=O)Nc5ccc(/C(C)=N\O)cc5)o4)cc3[nH]2)cc1`: the growth was 126%.

Consider `CCOC(=O)c1ccc(NC(=S)NC(=O)c2cccc(NC(=O)c3ccc(C)cc3)c2)cc1`, for which the growth is 98.4%.

As for `Cn1cc(-c2cc(N)n3nc(-c4c[nH]c5ccccc45)cc3n2)c2cc(F)ccc21`, the growth was -65.5% (active).

Consider `COC(=O)c1ccc(-c2c(-c3ccccc3)c(F)c3oc(C(=O)OC)c(N)c3c2-c2ccccc2)cc1`, for which the growth is 98.4%.

As for `COc1ccc(-c2cc(C(=O)OCc3ccc(Br)cc3)nn2-c2ccc(S(C)(=O)=O)cc2)cc1OC`, the growth is 95.8%.

Consider `COc1ccc2ccccc2c1/C=C1\SC(=Nc2ccc(O)cc2)NC1=O`, for which the growth is -0.301% (active).

As to `COc1ccc2[nH]c(O)c(N=Nc3nc(-c4ccc(C#N)cc4)cs3)c2c1`, the growth is 90.8%.

Take `Cc1ccc(C(C)C)cc1Oc1cccc(-c2c(-c3ccc(C(F)(F)F)cc3)ncn2C2CCNCC2)n1`: the growth is -85.4% (active).

In the case of `Cc1cc(C2(c3cc(C)c(OCC(O)CNc4c(C)n(C)n(-c5ccccc5)c4=O)cc3C(C)C)OC(=O)c3ccccc32)c(C(C)C)cc1OCC(O)CNc1c(C)n(C)n(-c2ccccc2)c1=O` (centres undefined), the growth is 36.8%.

For a further assay, the system named is KM12 colon. The assay is described as above. Conditions: 10 µM unless noted.
With `O=C(COc1ccc(/C=C2/C(=O)Nc3ccc(Cl)cc32)cc1)Nc1ccc(Br)cc1`, the growth is 2.45% (active).

For the compound `CCCCNc1ccc2c3c(cccc13)C(=O)N(NCC(O)COc1ccc3c(C)cc(=O)oc3c1)C2=O` (centres undefined), the growth is 85.7%.

Consider `COc1ccc(C(=O)c2c(N)c(C#N)cn2-c2ccc([N+](=O)[O-])cc2)cc1`, for which the growth is 105%.

Take `C=CC(=O)N1CCN(c2ccc3nc4c(nc3c2C(F)(F)F)C(=O)c2ncccc2C4=O)CC1`: the growth was 9.15% (active).

Consider `NC(=O)c1ccc(-c2ccc3ncnc(N4CCc5cc(F)c(Cl)cc54)c3c2)cn1`, for which the growth is 96.1%.

In the case of `Cc1ccc2nc(NC(=O)Nc3cccc(Cl)c3)sc2c1`, the growth is 98.6%.

For the compound `O=C(c1ccc(Cl)cc1)C1[C@H](c2ccccc2Cl)[C@@H](c2ccccc2)NC12C(=O)Nc1ccccc12` (some centres undefined), the growth was -23.4% (active).

Take `CCCn1c(NC(=O)c2cccc(C(N)=O)c2)nc2ccc(CN3CCCCC3)cc21`: the growth was 24%.

Take `S=C(NCCc1ccccc1)Nc1ccc(OCc2nc3ccc(Cl)cc3[nH]2)cc1`: the growth is 18.6%.

In the case of `Cc1ccc(Cl)cc1NC(=O)Nc1nc2ccc([N+](=O)[O-])cc2s1`, the growth is -2.73% (active).

On to `C[C@@H]1CN(c2ccc3ncc(C#Cc4cncc(C(=O)Nc5ccc(CN6CCN(C)CC6)c(C(F)(F)F)c5)c4)n3n2)C[C@@H](C)O1`, for which the growth was -66.6% (active).

For the compound `O=C1C=CC(=CC=C2N(Cc3ccc4ccccc4c3)c3ccccc3N2Cc2ccc3ccccc3c2)C=C1`, the growth was 33.8% and 11.2%.

For `CNS(=O)(=O)N1CCc2c(Br)c3c(c(OC)c2C1CCc1ccccc1)OCO3` (centres undefined), the growth is 2.02% (active).

For `Cc1ccc(Cl)cc1NC(=O)N/C(N)=N/c1nc2ccccc2s1`, the growth is -28.7% (active).

On to `COc1ccc(N=Nc2c(N)nn3c(N)c(C#N)c(-c4ccccc4)nc23)cc1`, for which the growth was 45%.

As for `Cc1cccc(/C=C/c2ccc(NC(=S)NCCCCN(C)C)cc2)c1`, the growth is -48.6% (active).

On to `COc1ccc(-c2cc(-c3ccccc3)c(C#N)c(=O)[nH]2)cc1S(N)(=O)=O`, for which the growth was 103%.

With `CC(C)(C)OC(=O)N1C/C(=C\c2ccc(F)cc2)C(=O)/C(=C/c2ccc(F)cc2)C1`, the growth is -90.7% (active).

Turning to `COc1cc(C=O)ccc1Oc1nc(Nc2ccc(F)cc2)nc(N(C)C)n1`, the growth is 99.3% and 68.5%.

Turning to `N#Cc1c(-c2ccc(F)cc2)nc(SCc2ccc(F)cc2)nc1N1CCNCC1`, the growth is -81.2% (active).

Take `COc1ccc(-c2nc3ccc(-c4nnc(SCc5ccccc5)o4)cc3[nH]2)cc1OC`: the growth is 61.2%.

In the case of `COc1cccc(NC(=O)c2ccc(NC(=O)CCl)s2)c1`, the growth was 42.4%.

For the compound `COc1ccc(/C=C/C(=O)c2ccc(S(=O)(=O)NCCNc3nc(N(C)C)nc(N4CCOCC4)n3)cc2)cc1`, the growth was 64.8%.

For the compound `COc1ccc(S(=O)(=O)Nc2ccc(-c3ccc4c(c3)NC(=O)/C4=C\c3ccc[nH]3)cc2)cc1OC`, the growth was 33.6%.

On to `C=CCSc1nnc(-c2ccc(-c3nc4ccc(Cl)cc4[nH]3)cc2)o1`, for which the growth is 34.6%.

As to `COc1cccc(-c2ccc(/C=N/NC(=O)c3[nH]c4ccc(Br)cc4c3-c3ccccc3)s2)c1`, the growth is -14.2% (active).

`Nc1nn2c(-c3cc4cc(Br)ccc4oc3=O)ccnc2c1N=Nc1ccc(Br)cc1`: the growth was 51.7%.

Take `COc1cc(/C=C/C(=O)c2cnn(-c3cc(=O)[nH]c4ccccc34)c2C)cc(OC)c1OC`: the growth is 4.79% (active).

Consider `COc1ccc(-c2nc3ccc(-c4nnc(SCC(=O)Nc5ccc(/C(C)=N\O)cc5)o4)cc3[nH]2)cc1`, for which the growth was 37.6%.

Turning to `CCOC(=O)c1ccc(NC(=S)NC(=O)c2cccc(NC(=O)c3ccc(C)cc3)c2)cc1`, the growth was 97.5%.

On to `Cn1cc(-c2cc(N)n3nc(-c4c[nH]c5ccccc45)cc3n2)c2cc(F)ccc21`, for which the growth was -33.9% (active).

Turning to `COC(=O)c1ccc(-c2c(-c3ccccc3)c(F)c3oc(C(=O)OC)c(N)c3c2-c2ccccc2)cc1`, the growth is 95.6%.

For the compound `COc1ccc(-c2cc(C(=O)OCc3ccc(Br)cc3)nn2-c2ccc(S(C)(=O)=O)cc2)cc1OC`, the growth was 93.1%.

Regarding `COc1ccc2ccccc2c1/C=C1\SC(=Nc2ccc(O)cc2)NC1=O`, the growth is 17.3%.

As for `COc1ccc2[nH]c(O)c(N=Nc3nc(-c4ccc(C#N)cc4)cs3)c2c1`, the growth is 78.4%.

`Cc1ccc(C(C)C)cc1Oc1cccc(-c2c(-c3ccc(C(F)(F)F)cc3)ncn2C2CCNCC2)n1`: the growth was -79.5% (active).

For the compound `Cc1cc(C2(c3cc(C)c(OCC(O)CNc4c(C)n(C)n(-c5ccccc5)c4=O)cc3C(C)C)OC(=O)c3ccccc32)c(C(C)C)cc1OCC(O)CNc1c(C)n(C)n(-c2ccccc2)c1=O` (centres undefined), the growth is 16.5%.
